Pf growth 96h – P. falciparum growth inhibition at 96 hours; Potency, µM (top dose mostly 28.7 µM), inactives show top-dose activity change, negative = inhibition, hits mostly inhibitors; P. falciparum luciferase reporter growth, 96 h; 6.9% of 320,000 active; also: potency is read from the fitted curve at half-maximal effect; % is scaled to controls: 0 for no effect and ±100 for the full control effect
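Parasite growth measured via integrated firefly luciferase reporter in P. falciparum. Infected erythrocytes at 2% hematocrit, 0.05% parasitemia final were treated 96 hours at 37 C under 5% CO2, and luminescence was read.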
Shiga inhibitor – inhibitors of Shiga toxin in Vero cells | 9.2% of 290,000 active | Vero cells, Shiga toxin protein synthesis inhibition reporter | inhibition, % at 38.7 µM; in the data active = inhibition mostly above about 28%, no sharp cut-off; inactive = mostly below about 43%; also: 0% is about no effect
Pf growth 48h – P. falciparum growth inhibition at 48 hours (one generation). AID 504832. 5.9% of 310,000 active. Potency, µM (series often up to 28.7 µM), for inactives: at the top dose activity change, negative = inhibition, actives largely listed as inhibitors. P. falciparum luciferase growth in erythrocytes, 48 h; also: potency is read from the fitted curve at half-maximal effect; % is scaled to controls: 0 for no effect and ±100 for the full control effect
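Luminescence readout; reporter = integrated firefly luciferase in P. falciparum. RBC culture at 2% hematocrit, 0.1% parasitemia final, 37 C/5% CO2; decreased signal taken as growth inhibition.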
Lassa entry inh – blocks Lassa virus binding to or entry into cells; Potency, µM (series often up to 37.9 µM), without a hit: at the top dose activity change, negative = inhibition, usual class: inhibitors; Lassa virus pseudotype entry inhibition, cell reporter; 1.2% of 300,000 active; calls by dose curve; tested in HEK293 cells; also: potency is read from the fitted curve at half-maximal effect; % is scaled to controls: 0 for no effect and ±100 for the full control effect; nearly all actives have a fitted effect of over 50% in size
Marburg entry inh – inhibitors of Marburg virus binding or cell entry; Marburg virus pseudotyped entry inhibition, cell reporter; Potency, µM (doses to about 37.8 µM), without a hit: at the top dose activity change, negative = inhibition, hits mostly inhibitors; 1.8% of 300,000 active; AID 540276; calls by dose curve; tested in HEK293 cells; also: potency is read from the fitted curve at half-maximal effect; % is scaled to controls: 0 for no effect and ±100 for the full control effect
Cycloheximide cs – counter-screen for Shiga toxin inhibitors: cycloheximide protein synthesis inhibition; max response, %; 12% of 300,000 active; cell reporter, cycloheximide protein synthesis inhibition counterscreen; in the data active = max response mostly above about 13%, no sharp cut-off; inactive = mostly below about 14%; also: read at 38.3 µM for the half of the compounds with a filed dose; 0% is about no effect
An asterisk follows results filed as active; ? = inconclusive; / = no result given; [ ] = dose if it differs, or a comment. A selection: hits, their analogues and other compounds. The true share with any hit is near 19%. Unless noted, calls follow the shape of the dose curve; as a rule, active = well fitted inhibition curve with a large enough effect; inconclusive = small, poorly fitted or top-dose-only effect, or another doubt; inactive = no such curve, though single readings can be large or run the other way.

SMILES	Pf growth 96h	Shiga inhibitor	Pf growth 48h	Lassa entry inh	Marburg entry inh	Cycloheximide cs
Cc1cccc(-c2nnc(SCC(=O)C(C)(C)C)n2C)c1	1%	73*	?	?	0%[46.1 µM]	37*
O=C(CCCc1nc2ccccc2s1)NCc1ccccc1F	3%	25	15%	-10%	12%	13*
O=C(c1cccc(C(=O)N2CCN(c3ccccc3F)CC2)c1)N1CCN(c2ccccc2F)CC1	0%	-2	13µM*	3%	4%	2
Cc1oc2c(C)c3oc(=O)c(CCC(=O)NCCCN4CCCC4=O)c(C)c3cc2c1C	?	-3	2%	/	/	-3
CCOc1ccc(C(=O)NC(=S)Nc2cc(C)ccn2)cc1[N+](=O)[O-]	8%	-7	-12%	/	5%	-5
COc1ccccc1OCC(=O)Nc1ccc2c(c1)OCO2	-8%	66*	46%	-23%	1%[46.1 µM]	25*
C=CCOc1ccc(CN(C)C(=O)CNC(=O)c2ccc(-c3ccccc3)cc2)cc1	-29%	30	13µM*	?	?	5
O=[N+]([O-])c1ncccc1OCc1ccc(Cl)c(Cl)c1	18%	58*	26%	9%[46.1 µM]	?	38*
COC(=O)c1cc2ccsc2n1Cc1cccc(F)c1	?	17	-1%	3%	0%	6
N#CC(C(=O)Nc1cccc(Cl)c1)=C1Nc2ccccc2N1	-12%	-29	15%	3%	0%	10
CCC(CC)C(=O)Oc1c(Sc2ccccc2[N+](=O)[O-])c(C)nn1C(C)(C)C	?	7	9.3µM*	-7%	-27%	0
Cc1ccc(NC(=O)CN(C)C(=O)/C=C/c2cccs2)cc1	?	-3	16%	-2%	38%	9.6*
CCN1CCN(Cc2c(O)ccc3c(=O)c(-c4ccc(OC)c(OC)c4)c(C)oc23)CC1	-16%	13	?	3%	-21%	0
CCCC(=O)NC(c1ccc(N(C)C)cc1)c1c(O)ccc2ccccc12 (stereo not given)	12µM*	-4	?	3%	?	-3
O=[N+]([O-])c1ccc(N2CCN(C(=S)NC3CCCCC3)CC2)cc1	121%	-2	0.52µM*	?	?	6
C#CCN1C(=O)S/C(=C\c2ccc(-c3ccc(C(=O)O)cc3C)o2)C1=O	99%	42*	12%	?	?	39*
COc1ccc(C2NC(=O)N(C)C3=C2C(=O)N(c2ccc(C)cc2)C3)cc1 (stereo not given)	/	/	/	-22%[46.1 µM]	5%[46.1 µM]	/
COC(=O)c1ccc(OCC2c3cc(OC)c(OC)cc3CCN2C(C)=O)cc1 (stereo not given)	?	-12	?	?	-25%	4
COC(=O)CSc1nnc(CNc2nc(-c3ccccc3)cs2)n1C	?	11	?	2%	?	11
Cc1ccc(C(=O)ONC(=O)c2ccc(Cl)cc2)cc1[N+](=O)[O-]	23%	34*	-3%	/	/	21*
CCc1nc(N2CCC3(CC2)OCCO3)c2nnn(Cc3ccccc3)c2n1	0%	-2	?	1%	2%[46.1 µM]	1
Cc1c(NC(=O)CN2CCN(c3ccc(O)cc3)CC2)c(=O)n(-c2ccccc2)n1C	6.6µM*	-13	?	/	/	-1
CS(=O)(=O)N1N=C(c2ccco2)CC1c1ccc(Br)cc1 (stereo not given)	41%	19	12%	?	-3%	21*
Cc1ccc(S(=O)(=O)N(C)c2ccc(C(=O)N3CCOCC3)cc2)cc1	0%	-4	18%	?	3%[46.1 µM]	-4
CC(C)(O)C#Cc1ccc(C(=O)NC2CCCCC2)s1	19%	74*	-12%	/	?	27*
SMILES	Pf growth 96h	Shiga inhibitor	Pf growth 48h	Lassa entry inh	Marburg entry inh	Cycloheximide cs
Cc1ccc(S(=O)(=O)N/N=C\c2ccc3c(c2)OCO3)cc1	8%	41	-2%	4%	0%	16*
CSc1nc(N2CCOCC2)c2c(c1C#N)CC(C)(C)OC2	/	-7	7%	-18%	-16%	-2
Cc1cc(SCc2ccc(F)cc2)nc(=O)[nH]1	-13%	5	7%	/	/	6
COc1ccc(CNc2nc3ccccc3n2C(C)C)c(O)c1	?	/	12µM*	-20%	-46%	1
CC(C)(C)NC(=O)C(=O)NNC(=O)c1ccccc1	92%	13	82%	25%	29%	-2
COc1ccc(N(Cc2ccccc2)S(=O)(=O)c2cccc(C(=O)NC3=NCCS3)c2)cc1	?	-2	3%	-14%	-25%[46.1 µM]	-4
COc1ccccc1C(c1nnnn1C(C)(C)C)N1CCCCCC1 (stereo not given)	/	-5	8.3µM*	8%	-21%	2
Cc1nn(-c2ccc(NC(=O)c3ccncc3)cc2)c(C)c1Cl	-40%	-2	-9%	?	?	-1
Clc1ccc(NCc2ccsc2)cc1	0%	27*	37%	/	/	13*
Cc1ccc(S(=O)(=O)Oc2cccc(/C=N/Nc3ccc(C(=O)O)cc3)c2)cc1	4%	26*	14%	18%[46.1 µM]	?	37*
O=C(Oc1cccc(-c2cnc3ccccc3n2)c1)c1ccco1	89%	49	332%	-26%	?	45*
CCOC(=O)N1CCC2(CC1)CC(=O)c1cc(O)ccc1O2	?	-7	-15%	-8%	?	-3
c1ccc(-c2n[nH]c3c2oc2ccccc23)cc1	/	72*	/	/	/	53*
CNC(=O)c1c(NC(=O)c2ccc(S(=O)(=O)N3CCCCC3)cc2)sc2c1CCN(C(C)C)C2	8.3µM*	-8	10µM*	/	/	-2
O=C(Nc1ccccc1Cl)OCc1cncs1	52%	22	23%	/	/	17*
COc1ccc(OC)c(S(=O)(=O)NC(C)c2ccc(-n3ccnc3)cc2)c1 (stereo not given)	4%	/	?	/	/	/
Nc1nccc(/C=C/c2c(Cl)cccc2Cl)n1	5%	22	?	-25%	?	22
Cc1ccc(-n2nc3c(N4CCC(C(=O)NCc5ccc(C)o5)CC4)nnc(C)c3c2C)cc1	10µM*	-12	?	/	/	8
CSc1ccc(-c2nnc(NC(=O)c3ccc4c(c3)OCCO4)o2)cc1	/	/	/	2%[46.1 µM]	/	/
CC1CN(C(=S)SCC(=O)c2ccc(Cl)cc2)CC(C)O1 (stereo not given)	-2%	13	13%	-7%	1%	2
CC(C)(C)c1ccc(C(=O)NCC(=O)N/N=C/c2cccnc2)cc1	18%	-9	36%	-3%	-3%[46.1 µM]	-2
CCOC(=O)N1CCC(NS(=O)(=O)c2ccccc2)CC1	33%	13	-6%	/	/	-1
CN1c2ccccc2C(C)(C)C12CC(c1ccc(S(=O)(=O)N3CCCCC3)cc1)=NO2 (stereo not given)	-20%	-9	-11%	0.18µM*	0.16µM*	-3
CC(=O)c1c(C)[nH]c(C(=O)NC2CCSc3ccccc32)c1C (stereo not given)	1%	-27	-6%	?	?	9
Cn1c(=O)c2cc(S(=O)(=O)NC(C(=O)N3CCCCCC3)c3ccccc3)ccc2n(C)c1=O (stereo not given)	10µM*	-12	/	/	/	-5
CCc1ccc(/C=N/NC(=O)c2cc(-c3cccc([N+](=O)[O-])c3)n[nH]2)cc1	?	-9	-19%	?	?	-1
